# Assay results: PubChem BioAssay AID624134 (Broad Institute, 2012)
# The campaign covered roughly 1,600 compounds. About 1,100 (69%) were called active. So high a share suggests a set chosen from earlier hits. These entries were drawn from the full list. Potency and affinity values are given separately. Results filed as inconclusive are left out. A number with no mark means an inactive call.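 Rule for the calls: active = signal drop with fitted half-maximal concentration no higher than twice the top valid tested concentration; inconclusive = flat curve with 30 to 70% signal loss, or poor fit; inactive = the rest, including signal rises and flat curves within 30%.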
# Assay: HepG2 cell cytotoxicity, dose response, cytotoxicity control for Shn3 inhibitor project, CellTiter-Glo, cherry-picked (AID 624134);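 note: 0% = median of neutral control wells and -100% = median of positive control wells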
# Conditions: HepG2 viability, CellTiter-Glo ATP luminescence, 48 h; series mostly up to 35 µM; activity change, negative = cytotoxicity: at the top concentration
row,Compound,"activity change, negative = cytotoxicity [%]"
1,CC(C)CCNC(=O)c1cc2c(=O)[nH]c3ccccc3c2s1,-3.4
2,Cc1ccc(OC(=O)CCC(=O)Oc2ccc(C)cc2C)c(C)c1,-6.33
3,CCCC(c1nnnn1Cc1ccc(OC)cc1)N1CCN(c2ccccc2)CC1 (stereo not given),0.213
4,CCOC(=O)C1CCN(C(=O)c2ccc(OCC(=O)Nc3cccc(C(F)(F)F)c3)c(OC)c2)CC1,-1.16
5,Cc1ccccc1N/C(=N/S(=O)(=O)c1ccccc1)c1ccc(F)cc1,3.51
6,CCOC(=O)C1CCCN(S(=O)(=O)c2ccc(S(=O)(=O)N(CC)CC)cc2)C1 (stereo not given),-10.4
7,Cc1ccc(CNC(=O)CSc2c3c(nc4ccc(Cl)cc24)CCCC3)o1,-8.16
8,CCOc1cc(/C=C2\C(=O)ON=C2C)ccc1OCc1ccccc1,-10.3
9,CC1=NOC(=O)/C1=C\c1ccc(-c2cc(Cl)ccc2Cl)o1,-3.66
10,O=C(CSc1nc2c(c(=O)n1-c1ccc(Br)cc1)SCC2)NCc1ccco1,-2.52
11,Cc1cc(-n2c(C)cc(C(=O)CSc3nncn3C)c2C)no1,-14.7
12,CCCC(=O)NC(=S)Nc1ccc(N2CCN(C(=O)c3cccs3)CC2)cc1,-8.86
13,O=C(NCCc1ccccc1)c1ccc2c(c1)OCCO2,-7.75
14,CCOC(=O)c1c(NC(=O)c2nn(CC)cc2Br)sc(C)c1C,-2.17
15,CCOC(=O)c1sc(NC(=O)CCCn2nc([N+](=O)[O-])c(Cl)c2C)c(C(=O)OCC)c1C,-11.3
16,COc1ccccc1N1CCN(c2ncc(C(=O)N3CCN(c4cccc(Cl)c4)CC3)c3ccccc23)CC1,-11
17,O=C(Nc1cccc(S(=O)(=O)NC2=NCCC2)c1)C1CC(=O)N(c2ccc3c(c2)OCCO3)C1 (stereo not given),-3.38
18,C=C1C(=O)[C@@]23[C@H](O)C[C@@H]4C(C)(C)CC[C@H](O)[C@]4(C)[C@@H]2C[C@H](O)[C@@H]1[C@H]3O,-9.65
19,CCc1c(O)nc(SCC(=O)Nc2ccccc2)n(-c2ccccc2)c1=O,-0.296
20,O=C(CSc1nc2[nH]ncc2c(=O)[nH]1)Nc1ccccc1C(F)(F)F,-6.41

row,Compound,"activity change, negative = cytotoxicity [%]"
1,O=C(NCCNC(=O)Oc1cccc2ccccc12)Oc1cccc2ccccc12,-9.86
2,COc1cc2ncnc(N[C@H](C)c3ccccc3)c2cc1OC,-7.07
3,Cc1cc(C)n(-c2cc(-n3nc(C)cc3C)ncn2)n1,-4.14
4,CCn1c(C)cc(C(=O)COC(=O)c2ccccc2[N+](=O)[O-])c1C,-3.22
5,COc1ccc(C(=O)OCC(=O)Nc2ncc([N+](=O)[O-])s2)cc1OC,-13.6
6,CS(=O)(=O)c1ccc(C(=O)OCC(=O)N2CCOCC2)cc1[N+](=O)[O-],-12.7
7,C=C1C(=O)C23C(O)C1CCC2C12COC3(O)C(O)C1C(C)(C)CCC2O (stereo not given),-11.4
8,CCO[C@@H]1OC(C(=O)NC2CC2)=C[C@H](c2coc3ccccc3c2=O)[C@H]1CCCO,-7.66
9,CCCCCCCCCCOC(=O)Cn1c(COc2ccc(OC)cc2)[n+](C)c2ccccc21,-45.4
10,CSc1cccc(NC(=O)N2CCCC(CNS(=O)(=O)Cc3ccccc3)C2)c1 (stereo not given),2.73
11,Cc1nc2ncnn2c(C)c1Cc1cccc(F)c1,9.15
12,CC(C)=CCC/C(C)=C/CNC(=O)C[C@H]1C[C@H](C(=O)N2CCOCC2)[C@@]2(C)c3[nH]c4cc(CCC(=O)N(C)C)ccc4c3CCN2C1=O,-0.565
13,O=C(Cn1cc(C(=O)C2CC2)c2ccccc21)Nc1ccccc1Cl,-7.27
14,CCC(=O)c1cn(CC(=O)Nc2cccc(C)c2C)c2ccccc12,-5.31
15,CCN(CC)C(=S)Sc1c(-c2ccccc2)c2cc(Cl)ccc2[nH]c1=O,-4.13
16,O=C(Nc1ccc(S(=O)(=O)N2CCN(Cc3ccccc3)CC2)cc1)c1cnccn1,-11.4
17,O=C(COC(=O)c1n[nH]c2ccccc12)Nc1ccc(S(=O)(=O)N2CCCC2)cc1,-5.15
18,COc1ccc(NS(=O)(=O)c2ccc(NC(=O)C(CCSC)NC(N)=O)cc2)cc1 (stereo not given),-10
19,COc1ccc(C(=O)NNC(=O)c2cccc(S(=O)(=O)N3CCOCC3)c2)cc1,-5.14
20,O=C(CCS(=O)(=O)c1ccccc1)Nc1nc2c(s1)CCCC2,-13

row,Compound,"activity change, negative = cytotoxicity [%]"
1,COc1ccccc1/C=C1\CCCC2=C1Nc1nnnn1C2c1ccccc1OC (stereo not given),-11.8
2,O=C(O)c1cccc(COc2ccc(CO)cc2Cl)c1,0.142
3,O=C(O)c1cccc(COc2ccccc2Cl)c1,-6.88
4,CCN(CC)Cc1c(O)ccc2c1O/C(=C\C=C\c1ccccc1)C2=O,-1.45
5,Cc1ccc(-c2ccc(/C=C3\C(=O)ON=C3c3ccccc3)o2)c([N+](=O)[O-])c1,-4.13
6,Cc1ccc(NC(=O)C2CCCN(S(=O)(=O)c3c(C)noc3C)C2)cc1 (stereo not given),-0.872
7,Cc1csc(=O)n1CCC(=O)N(C)Cc1c(F)cccc1Cl,-12.2
8,CCn1cc(CNCc2cn(-c3ccccc3C)nc2-c2ccc(OC)c(F)c2)cn1,-7.23
9,CCOC(=O)C1CCN(c2cc3c(cc2NC(=O)c2ccccc2Br)n(C)c(=O)n3C)CC1,-8.07
10,CCN(CC)S(=O)(=O)c1ccc(N2CCOCC2)c(NC(=O)c2nn(C(C)C)c(=O)c3ccccc23)c1,-1.72
11,CC[C@]12c3[nH]c4cc(CCC(=O)N(C)C)ccc4c3CCN1C(=O)[C@@H](CC(=O)NC/C=C(\C)CCC=C(C)C)C[C@@H]2C(=O)N1CCN(C(=O)c2ccco2)CC1,-14.9
12,COc1ccc(-c2cc(C(F)(F)F)nc(S(=O)(=O)CCCC(=O)Nc3cccnc3Cl)n2)cc1OC,-38.1
13,COc1ccc([C@H]2CC(=O)C=C(c3ccc4c(c3)OCO4)C2)cc1OC,5.26
14,COc1cc(C(=O)OCC(=O)NC2CCCCCC2)ccc1OCC(C)C,-6.66
15,CC(=O)OCC(=O)[C@@]1(O)CC[C@H]2[C@@H]3CCC4=CC(=O)CC[C@]4(C)[C@H]3C(=O)C[C@@]21C,-6.11
16,COc1ccc(S(=O)(=O)N2CCOCC2)cc1NC(=O)COC(=O)CC1CC2CCC1C2 (stereo not given),-3.39
17,Nc1c(Br)cc2c(c1Br)C(O)c1ccccc1-2 (stereo not given),6.05
18,CN(C)c1ncnc2c1C(c1ccccc1)C(C)(C)O2 (stereo not given),-2.79
19,COc1cc(OC)cc(C(=O)OCC(=O)Nc2ccc(F)cc2F)c1,-1.06
20,COc1ccc(OC)c(NC(=O)c2cc(-c3cc(F)ccc3OCC3CCCO3)n[nH]2)c1 (stereo not given),-7.22
